Screens deposited in PubChem by National Center for Advancing Translational Sciences (NCATS).
Only some compounds are listed: those with a hit (about 3% of all), similar ones and a draw of the others.
PLK1 PBD inh = blocks phosphopeptide binding to human PLK1 polo-box domain | Plk1 PBD binding of FITC phosphopeptide, fluorescence polarization | 360,000 compounds, 2.8% hits | P53350 | Potency, µM, inactives show max response, negative = inhibition, most hits filed as inhibitors; note: series mostly up to about 57 µM; nearly all actives have a fitted effect of over 65% in size
KAT2A inh = GCN5L2 (KAT2A) acetyltransferase inhibition. GCN5L2 HAT assay, ThioGlo1 CoA-SH fluorescence. Potency, µM (doses to about 58.9 µM), without a hit: at the highest dose activity change, negative = inhibition, hits mostly inhibitors. 390,000 compounds, 0.21% hits
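GCN5L2 (20nM final) in 50mM HEPES, 0.1mM EDTA pH 7.5, 0.01% Tween-20 was preincubated 15 min at room temperature with compound, then given ThioGlo1 (50uM), H3(1-25) peptide (75uM) and acetyl-CoA (70uM); CoA-thiol fluorescence (Ex340/Em540) was read at 0 and 20 min.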
12-LOX inh = ALOX12 (human) lipoxygenase inhibition; AID 1671190; Potency, µM (series often up to 108 µM), without a hit: top-dose activity change, negative = inhibition, hits mostly inhibitors; purified 12hLO, xylenol orange hydroperoxide absorbance; 580,000 compounds, 1.1% hits
Target sequence (P18054 whole entry, looked up): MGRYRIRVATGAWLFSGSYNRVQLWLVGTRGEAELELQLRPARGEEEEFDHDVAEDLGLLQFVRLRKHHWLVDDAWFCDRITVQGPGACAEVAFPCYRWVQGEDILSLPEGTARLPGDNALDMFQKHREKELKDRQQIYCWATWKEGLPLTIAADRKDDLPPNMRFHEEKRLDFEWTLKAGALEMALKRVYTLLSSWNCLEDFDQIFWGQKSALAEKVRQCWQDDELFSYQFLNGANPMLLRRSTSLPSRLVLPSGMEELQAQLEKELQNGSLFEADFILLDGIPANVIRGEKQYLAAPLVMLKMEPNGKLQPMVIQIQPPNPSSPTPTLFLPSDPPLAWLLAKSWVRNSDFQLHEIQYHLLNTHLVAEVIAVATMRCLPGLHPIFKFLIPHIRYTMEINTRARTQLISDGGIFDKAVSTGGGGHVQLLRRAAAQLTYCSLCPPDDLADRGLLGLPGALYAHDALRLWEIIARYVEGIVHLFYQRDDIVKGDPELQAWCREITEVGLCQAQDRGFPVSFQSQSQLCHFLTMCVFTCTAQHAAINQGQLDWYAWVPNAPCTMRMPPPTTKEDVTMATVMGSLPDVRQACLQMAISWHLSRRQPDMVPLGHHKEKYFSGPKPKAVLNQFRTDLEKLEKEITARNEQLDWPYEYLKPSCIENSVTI
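Hydroperoxide product was detected by ferrous iron/xylenol orange as the 573 to 405 nm absorbance ratio. Arachidonic acid at 40 uM (final) was turned over for 30 min at room temperature by 150 nM human 12hLO, pH 7.0 Hepes buffer, after 15 min compound preincubation.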
VDR inhibitor = vitamin D3 receptor (human) inhibition | VDR-SRC2-3 peptide fluorescence polarization, 2 h | Potency, µM, for the others: max response, negative = inhibition, most hits filed as inhibitors | 400,000 compounds, 0.93% hits
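Fluorescence polarization assay of small-molecule disruption of VDR binding to coregulator peptide SRC2-3. Compounds and controls pin-transferred, then read after 2 h incubation at ambient room temperature.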
Active calls of the source: *; ? = inconclusive; / = not tested or not shown; ! = a repeat was not active; [ ] = another dose, or the depositor's remark. Calls come from the whole dose curve; as a rule, active = well fitted curve in the direction sought with a large enough effect; inconclusive = small, poorly fitted or top-dose-only effect, or another doubt; inactive = no such curve, though single readings can be large; an effect the other way counts as inactive or inconclusive. % is set by controls: 0 for no effect and ±100 for the full control effect; potency is the fitted concentration of half-maximal effect.

SMILES	PLK1 PBD inh	KAT2A inh	12-LOX inh	VDR inhibitor
S=C1Nc2ccccc2Sc2ccc(Cl)cc21	24µM*	0%	-28%	-13%
COc1cc(/C=C/C(=O)Nc2ccc(C)cc2)cc(OC)c1OC	6%	-12%	-2%	-9%
CC(=O)c1ccc(NC(=S)Nc2ccc3cn[nH]c3c2)cc1	30µM*	2%	-25%	-27%
O=C(NC(=S)Nc1nc(-c2ccc(Cl)cc2)cs1)c1cccs1	11µM*	-3%	0%	?
COc1cc(C2CC(=O)N3CN(c4cccc(Cl)c4)CSC3=C2C#N)ccc1O (stereo unspecified)	/	/	18µM*	/
COc1ccc(Cl)cc1NC(=S)NCCO	-17%	-8%	-21%	0%
FC(F)(F)c1ccccc1-c1nccc(-n2ccnc2)n1	/	?	?	45µM*
COc1ccc(C(=O)NNC(=S)NC(=O)c2ccc(OC)cc2)cc1	-2%	-8%	?	-5%
Cc1nn(C)c(C)c1N1C(=O)c2cccc3c(N)ccc(c23)C1=O	2.7µM*	-13%	-29%	-5%
CC(C)(C)c1ccc(C(=O)Nc2nc3c(s2)C[C@@H]2[C@](C)(CO)[C@H](O)CC[C@@]2(C)[C@@H]3CC(=O)N2CCOCC2)cc1	/	/	6%	/
O=C(CN1c2ccccc2Sc2ccccc21)NNC(=S)Nc1ccc(Cl)cc1	-13%	-2%	14µM*	2%
c1ccc2c(c1)Nc1nccnc1S2	15µM*	1%	?	?
O=C(c1ccc(F)cc1)N1CCC(Cc2nc(-c3ccccc3)no2)CC1	/	/	-4%	/
Oc1cccc2c(N=Cc3ccc(F)c(F)c3)cccc12	/	/	22µM*	/
FC(F)(F)c1cccc(Cn2ccc3ccccc32)c1	/	/	-9%	/
O=C(COC(=O)C1CC2C=CC1C2)Nc1ccc([N+](=O)[O-])cc1 (stereo unspecified)	-5%	-2%	-8%	-8%
COc1cc(-c2nnc3sc(Cc4ccc(Cl)cc4)nn23)cc(OC)c1OC	24µM*	/	?	?
CC(=O)OC(COC1CC2CCC1(C)C2(C)C)C[N+]1(C)CCCCC1 (stereo unspecified)	/	/	13µM*	/
Cc1ccc(NC(=O)Cc2nnc(SCC(=O)NC34CC5CC(CC(C5)C3)C4)n2C)c(C)c1	/	/	-13%	/
CCC(=O)N1CCN(c2ccc(NC(=O)c3c(OC)cccc3OC)cc2)CC1	/	/	14%	/
CCn1nc(NC(=O)c2ccncc2)c2cc3cc(C)ccc3nc21	3.8µM*	-12%	0%	-18%
CCCOc1ccc(-c2nc(=S)[nH][nH]2)cc1	?	-10%	?	89µM*
COc1ccc2oc(-c3ccco3)cc(=O)c2c1	-12%	?	-15%	-15%
c1ccc2[nH]c(-c3nn4c(C5CCCCC5)nnc4s3)cc2c1	/	/	-18%	/
FC(F)(F)c1cc(N2CCOCC2)nc(-c2ccccc2)n1	27µM*	0%	-8%	?
SMILES	PLK1 PBD inh	KAT2A inh	12-LOX inh	VDR inhibitor
Cc1ccc(S(=O)(=O)NNC(=O)Cc2cccn2C)cc1	2%	0%	-23%	-5%
Nc1cc(=O)[nH]c(SCC(=O)Nc2cccc([N+](=O)[O-])c2)n1	-16%	-5%	-12%	-6%
COc1ccc(-c2noc(Nc3cc(OC)c(OC)c(OC)c3)n2)cc1OC	/	/	-13%	/
COc1ccc(Cc2nnc(NS(=O)(=O)c3ccccc3)s2)cc1	?	-8%	347%	6%
CCc1ccc(Cc2cnc(NC(=O)C3=Cc4ccccc4OC3)s2)cc1	/	/	2%	/
O=C(Cc1ccc([N+](=O)[O-])cc1)Nc1ccc2oc(C3CC3)nc2c1	/	/	0%	/
S=c1[nH]c2cnc(Cl)nc2[nH]1	24µM*	/	?	?
O=C(CN(C1CCCCC1)S(=O)(=O)c1ccc(F)cc1)NCC1CCCO1 (stereo unspecified)	30µM*	/	-8%	?
COc1ccccc1OCC(=O)NCC1CCCN(C(=O)c2ccccc2SC)C1 (stereo unspecified)	3.4µM*	-3%	-5%	?
Cc1cc2c(-c3cccc(OC(C)C)c3)nc(-c3c(C)noc3C)cc2[nH]1	/	/	3%[176 µM]	/
S=c1[nH]c2nc(Cl)c(Cl)nc2[nH]1	-21%	/	?	/
CCSc1nc(C(C)(C)C)cc(C(F)(F)F)c1C#N	/	/	1%	/
CCOc1ccc(NC(=O)c2cc(-c3ccc[nH]3)n[nH]2)cc1	/	/	-22%	/
c1csc(-c2nn3c(C4COc5ccccc5O4)nnc3s2)c1 (stereo unspecified)	24µM*	-16%	/	?
O=C1CCCCCN1C1CCN(Cc2cccc3ccccc23)CC1	/	/	22%[176 µM]	/
O=C(Nc1nc(-c2ccccc2)cs1)c1ccc(Br)o1	30µM*	2%	-17%	?
COc1ccc(-c2nc(C3CC3)nc3c2CCN([S+](=O)([O-])c2cccs2)CC3)cc1	/	/	12%[6.33 µM]	/
CCN(CC)C(=O)CSc1nc2c(sc(=S)n2-c2ccccc2)c(=O)n1-c1ccc(OC)cc1OC	3µM*	0%	11%	25µM*
CCOC(=O)c1sc(NC(=O)/C=C/c2cnn(CC)c2C)c(C(=O)OCC)c1C	13µM*	-7%	?	?
OC(c1ccccc1)(c1ccccc1)C1CCN(C(=S)NCCc2ccccc2)CC1	-3%	-7%	40µM*	-13%
COc1ccc(C)cc1Nc1n[n+](-c2ccccc2)c(-c2ccc(C(=O)O)cc2)s1	-25%	1%	18µM*	-19%
COc1cccc2cc(C(=O)CS(=O)(=O)c3ccc(C)cc3)c(=O)oc12	19µM*	-23%	/	-11%
CC(=O)NC1(C)CCN(Cc2cnc(-c3cccc(F)c3)s2)CC1	/	/	50µM*	/
O=C(O)/C(=C\c1ccc(Cl)c([N+](=O)[O-])c1)c1ccc(S(=O)(=O)N2CCCCC2)s1	?	-12%	?	-27%
Cc1ncc(CO)c(/C=N/NC(=S)Nc2ccc(C(C)C)cc2)c1O	12µM*	1%	0%	?
SMILES	PLK1 PBD inh	KAT2A inh	12-LOX inh	VDR inhibitor
CCCC1CCCN(C(=O)Cn2nc(C)c3ccccc3c2=O)CC1 (stereo unspecified)	/	/	29%	/
N#CC1=C2SCN(Cc3ccco3)CN2C(=O)CC1c1ccccc1F (stereo unspecified)	27µM*	-13%	/	32µM*
O=c1[nH]c(=O)n(Cc2ccccc2)c2nc(-c3ccco3)cc(C(F)(F)F)c12	-11%	-2%	?	22%
Cc1cc(C)c(S(=O)(=O)C(C)C)c(=O)[nH]1	24µM*	-6%	0%	4%
CCOC(=O)C(C(=O)O)C1CCCCC1 (stereo unspecified)	/	/	-13%	/
COc1ccc(Cc2nn3c(-c4cc(OC)c(OC)c(OC)c4)nnc3s2)cc1	24µM*	-8%	0%	-21%
Cc1ccc([C@H]2N[C@]3(CCCN(Cc4ccc(F)cc4)C3=O)[C@H]3C(=O)N(Cc4ccccc4)C(=O)[C@@H]23)cc1	-4%	/	14µM*	/
CCN1/C(=C2/SC(=S)N(C)C2=O)C=Cc2cc(C)ccc21	-20%	/	?	31%
CN(C)S(=O)(=O)c1cccc(C(=O)Nc2cc(S(=O)(=O)N3CCOCC3)ccc2N2CCCC2)c1	5.3µM*	/	?	45µM*
